# Key:
# [1] = target: Protein kinase C gamma type (Homo sapiens) (UniProt P05129); conditions: at 1 µM;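 further: each value is an averaged percent inhibition of the enzyme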
# [2] = target: T1, Protein kinase C iota type (Homo sapiens) (UniProt P41743); conditions: at 0.1 µM
# T1 sequence (whole entry): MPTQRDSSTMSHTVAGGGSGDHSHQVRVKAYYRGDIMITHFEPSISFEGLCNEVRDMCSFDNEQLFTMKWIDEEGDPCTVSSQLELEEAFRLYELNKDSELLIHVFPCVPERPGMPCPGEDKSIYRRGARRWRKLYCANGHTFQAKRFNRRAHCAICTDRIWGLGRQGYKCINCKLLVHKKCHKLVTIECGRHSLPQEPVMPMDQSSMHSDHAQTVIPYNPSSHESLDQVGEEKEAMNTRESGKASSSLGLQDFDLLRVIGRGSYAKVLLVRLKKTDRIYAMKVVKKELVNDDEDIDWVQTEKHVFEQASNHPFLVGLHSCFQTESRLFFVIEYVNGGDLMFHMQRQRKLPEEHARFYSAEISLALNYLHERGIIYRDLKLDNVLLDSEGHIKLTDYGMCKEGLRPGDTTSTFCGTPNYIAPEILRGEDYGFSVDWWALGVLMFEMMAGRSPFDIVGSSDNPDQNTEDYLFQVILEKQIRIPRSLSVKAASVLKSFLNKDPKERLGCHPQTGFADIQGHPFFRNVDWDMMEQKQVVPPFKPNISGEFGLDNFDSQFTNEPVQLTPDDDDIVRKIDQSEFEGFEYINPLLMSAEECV
# [3] = target: T1, Protein kinase C iota type (Homo sapiens); conditions: at 1 µM
# [4] = target: Protein kinase C theta type (Homo sapiens) (UniProt Q04759); conditions: at 0.1 µM
# Chain of Protein kinase C theta type (Homo sapiens) (Q04759 whole entry, looked up): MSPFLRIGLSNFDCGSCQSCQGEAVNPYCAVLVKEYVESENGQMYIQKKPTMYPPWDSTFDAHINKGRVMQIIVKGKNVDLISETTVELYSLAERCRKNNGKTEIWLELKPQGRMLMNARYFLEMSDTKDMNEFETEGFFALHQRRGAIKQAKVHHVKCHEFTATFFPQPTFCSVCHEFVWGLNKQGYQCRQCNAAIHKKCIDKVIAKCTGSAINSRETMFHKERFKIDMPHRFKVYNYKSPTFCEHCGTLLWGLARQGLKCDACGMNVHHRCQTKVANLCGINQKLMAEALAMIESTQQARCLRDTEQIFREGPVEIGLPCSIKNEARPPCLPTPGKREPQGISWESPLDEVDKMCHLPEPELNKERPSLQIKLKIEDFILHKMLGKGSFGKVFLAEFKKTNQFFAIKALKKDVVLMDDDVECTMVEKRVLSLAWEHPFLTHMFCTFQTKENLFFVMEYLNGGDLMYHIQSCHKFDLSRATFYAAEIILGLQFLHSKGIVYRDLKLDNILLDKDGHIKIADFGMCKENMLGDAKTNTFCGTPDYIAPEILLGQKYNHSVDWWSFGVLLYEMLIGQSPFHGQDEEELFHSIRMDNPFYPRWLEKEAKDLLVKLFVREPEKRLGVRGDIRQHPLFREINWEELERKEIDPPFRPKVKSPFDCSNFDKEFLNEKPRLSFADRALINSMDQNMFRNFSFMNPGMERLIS
# [5] = target: Protein kinase C theta type (Homo sapiens) (UniProt Q04759); conditions: at 1 µM
# [6] = target: Protein kinase C beta type (Homo sapiens) (UniProt P05771); conditions: at 0.1 µM
# Chain of Protein kinase C beta type (Homo sapiens) (P05771 2-671 limits assumed): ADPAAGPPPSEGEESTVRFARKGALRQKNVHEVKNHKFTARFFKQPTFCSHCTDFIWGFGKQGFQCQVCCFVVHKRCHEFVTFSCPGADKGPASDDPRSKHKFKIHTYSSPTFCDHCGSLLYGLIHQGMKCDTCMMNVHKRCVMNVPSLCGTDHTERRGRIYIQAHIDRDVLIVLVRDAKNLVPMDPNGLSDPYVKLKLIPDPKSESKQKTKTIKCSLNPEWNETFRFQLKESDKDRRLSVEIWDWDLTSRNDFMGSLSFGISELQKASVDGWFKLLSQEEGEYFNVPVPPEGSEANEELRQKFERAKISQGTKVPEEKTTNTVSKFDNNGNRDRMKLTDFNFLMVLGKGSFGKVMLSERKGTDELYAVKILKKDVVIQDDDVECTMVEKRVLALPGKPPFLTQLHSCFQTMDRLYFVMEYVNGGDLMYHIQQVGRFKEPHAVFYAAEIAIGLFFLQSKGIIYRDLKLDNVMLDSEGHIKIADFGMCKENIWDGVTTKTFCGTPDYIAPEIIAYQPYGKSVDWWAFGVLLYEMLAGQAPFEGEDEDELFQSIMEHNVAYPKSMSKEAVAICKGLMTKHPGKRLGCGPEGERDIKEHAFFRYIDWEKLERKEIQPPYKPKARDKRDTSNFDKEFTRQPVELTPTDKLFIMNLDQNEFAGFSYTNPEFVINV
# [7] = target: Protein kinase C beta type (Homo sapiens) (UniProt P05771); conditions: at 1 µM
# [8] = target: T2, Serine/threonine-protein kinase D1 (Homo sapiens) (UniProt Q15139); conditions: at 0.1 µM
# T2 sequence (whole entry): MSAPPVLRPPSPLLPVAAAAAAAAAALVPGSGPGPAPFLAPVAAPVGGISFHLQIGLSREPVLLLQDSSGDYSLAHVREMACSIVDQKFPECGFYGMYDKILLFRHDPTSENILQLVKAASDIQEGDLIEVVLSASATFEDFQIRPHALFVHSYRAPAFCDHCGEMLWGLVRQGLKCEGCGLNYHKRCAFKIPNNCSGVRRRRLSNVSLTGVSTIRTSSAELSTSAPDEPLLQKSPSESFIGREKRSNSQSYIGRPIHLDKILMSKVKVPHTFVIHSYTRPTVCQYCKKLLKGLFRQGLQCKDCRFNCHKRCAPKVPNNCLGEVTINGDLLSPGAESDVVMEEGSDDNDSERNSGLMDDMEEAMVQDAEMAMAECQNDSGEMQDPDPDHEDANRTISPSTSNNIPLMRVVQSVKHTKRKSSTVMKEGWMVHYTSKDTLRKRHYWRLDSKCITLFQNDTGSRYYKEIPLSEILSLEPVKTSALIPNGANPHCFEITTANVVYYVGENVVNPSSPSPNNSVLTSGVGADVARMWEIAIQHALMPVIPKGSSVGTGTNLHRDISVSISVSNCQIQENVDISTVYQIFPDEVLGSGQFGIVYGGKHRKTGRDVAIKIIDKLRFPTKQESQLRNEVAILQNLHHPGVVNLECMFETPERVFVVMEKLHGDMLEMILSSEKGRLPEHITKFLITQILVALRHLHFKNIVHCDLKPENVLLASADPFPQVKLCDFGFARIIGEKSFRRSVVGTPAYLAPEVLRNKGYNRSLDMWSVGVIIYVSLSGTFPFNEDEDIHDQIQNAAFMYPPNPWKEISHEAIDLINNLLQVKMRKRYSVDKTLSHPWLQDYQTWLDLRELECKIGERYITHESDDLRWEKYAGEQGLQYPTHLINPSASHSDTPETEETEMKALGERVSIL
# [9] = target: T2, Serine/threonine-protein kinase D1 (Homo sapiens); conditions: at 1 µM
# [10] = target: T3, Serine/threonine-protein kinase D2 (Homo sapiens) (UniProt Q9BZL6); conditions: at 0.1 µM;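 further: reported percent inhibition values are means, part of the GSK PKIS kinase panel screen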
# T3 sequence (whole entry): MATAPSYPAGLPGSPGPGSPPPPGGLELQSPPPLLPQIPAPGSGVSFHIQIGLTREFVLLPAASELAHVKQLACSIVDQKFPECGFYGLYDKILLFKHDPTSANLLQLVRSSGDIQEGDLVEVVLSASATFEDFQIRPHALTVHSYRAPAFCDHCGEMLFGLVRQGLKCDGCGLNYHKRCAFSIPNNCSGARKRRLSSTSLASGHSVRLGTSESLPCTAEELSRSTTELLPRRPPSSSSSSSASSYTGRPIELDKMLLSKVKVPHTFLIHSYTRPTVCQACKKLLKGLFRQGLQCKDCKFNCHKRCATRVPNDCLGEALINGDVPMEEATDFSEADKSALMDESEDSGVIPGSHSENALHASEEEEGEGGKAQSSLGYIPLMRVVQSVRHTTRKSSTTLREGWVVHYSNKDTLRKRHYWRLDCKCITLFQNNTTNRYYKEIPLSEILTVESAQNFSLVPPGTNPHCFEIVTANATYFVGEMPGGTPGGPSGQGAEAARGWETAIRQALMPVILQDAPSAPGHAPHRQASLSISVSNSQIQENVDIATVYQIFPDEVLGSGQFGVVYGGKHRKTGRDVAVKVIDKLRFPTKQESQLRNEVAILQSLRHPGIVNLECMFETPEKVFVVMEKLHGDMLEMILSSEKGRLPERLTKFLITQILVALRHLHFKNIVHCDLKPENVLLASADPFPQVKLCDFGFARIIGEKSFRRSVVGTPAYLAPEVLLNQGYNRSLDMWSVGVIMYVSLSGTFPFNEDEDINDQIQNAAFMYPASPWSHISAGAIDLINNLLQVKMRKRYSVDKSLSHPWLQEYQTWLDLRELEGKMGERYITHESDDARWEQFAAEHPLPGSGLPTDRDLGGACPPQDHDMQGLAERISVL
SMILES,inhibition [1] [%],inhibition [2] [%],inhibition [3] [%],inhibition [4] [%],inhibition [5] [%],inhibition [6] [%],inhibition [7] [%],inhibition [8] [%],inhibition [9] [%],inhibition [10] [%]
NC(=O)c1cc(-c2ccc(F)cc2)cc(-c2ccncc2)c1N,5.15,0.73,0.87,1.84,3.65,1.46,1.35,4.65,3.31,3.51
COc1cc2ncn(-c3cc(OCc4cccs4)c(C(N)=O)s3)c2cc1OC,6.19,2.66,0.01,1.98,6.01,2.61,4.99,-0.16,-1.53,-1.61
CNC(=O)c1cncc(/C=C/c2c(C)cccc2C)c1,0.78,-1.41,-1.56,-0.68,0.76,-0.12,1.01,-2.84,-2.47,-2.56
CN(C)CCOc1ccc(-c2cc(-c3ccc4c(c3)CCC4=NO)c(-c3ccncc3)o2)cc1,0.02,-1.87,-1.84,-1.06,-0.42,-0.72,2.28,-0.39,0.79,0.89
O=C(Nc1n[nH]c2nc(-c3ccco3)ccc12)C1CC1,3.88,1.28,-0.15,0.24,-0.12,0.74,1.21,0.7,1.4,-0.13
Fc1ccc(-c2ncn(C3CCNCC3)c2-c2ccnc(Oc3ccc(F)c(F)c3)n2)cc1,4.25,1.82,1.79,2.61,2.43,0.97,3.85,2,7.05,1.25
C#Cc1cccc(Nc2ncnc3ccc(OCCCCNCCS(C)(=O)=O)cc23)c1,7.74,2.69,1.19,3.71,5.27,1.93,6.61,2.59,25,4.1
NS(=O)(=O)c1ccc(Nc2cc(-c3ccc(O)c(F)c3)n[nH]2)cc1,-0.85,-0.61,0.05,-1.75,-1.1,-0.96,0.72,-1.96,4.59,-2.32
COc1ccc2cc(-c3c(-c4ccncc4)nc(-c4ccc(S(C)(=O)=O)cc4C)n3C)ccc2c1,7.85,3.93,3.45,2.19,5.03,3.45,9.63,4.08,4.53,4.88
COc1cc(Nc2ncc3c(C)nc(-c4cccc(Oc5ccccc5)c4)n3n2)cc(OC)c1OC,2.12,0.93,1.81,0.31,-0.72,0.53,0.55,1.42,2.93,1.26
O=C1Nc2ccc(I)cc2C1=Cc1cc(Br)c(O)c(Br)c1,2.63,0.72,1.75,1.74,2.5,0.99,1.87,3.52,4.76,2.97
Clc1ccc(CNc2nccc(-c3cnn4ncccc34)n2)cc1,4.31,-0.38,-1.34,1.01,1.73,0.21,0.83,1.24,4.11,1.12
O=C(Nc1n[nH]c2nc(-c3ccc(O)cc3)c(Br)cc12)C1CC1,48.1,5.33,19.2,7.68,33.2,19,57.6,4.47,7.7,6.19
COc1cc(Nc2ncc(-c3ccccc3)o2)cc(OC)c1OC,1.46,0.32,0.77,-0.7,-0.9,0.3,2.2,-0.66,-1.47,-0.6
NC(=O)Cc1ccccc1Oc1nccc(-c2c(-c3ccc(F)cc3)ncn2C2CCNCC2)n1,0.76,0,0.16,0.43,-0.38,1.22,3.91,4.86,8.87,4.63
Fc1ccc(-c2ncn(C3CCNCC3)c2-c2ccnc(Oc3ccc4c(c3)OCO4)n2)cc1,6.16,4.45,4.29,3.38,3.39,1.38,5.69,4.85,12.4,5.35
CCS(=O)(=O)c1ccc(OC)c(Nc2ncc(-c3ccccc3Cl)o2)c1,5.15,0.15,-1.52,-0.01,2.29,-0.13,2.01,1.52,1.41,1.21

# Source: ChEMBL document CHEMBL1961873, “Compounds: GSK PKIS; Assays: Nanosyn kinase panel” (2012)
